From PubChem BioAssay
A selection: hits, their analogues and other compounds. The true share with any hit is near 12%.
Pf growth 96h – Primary qHTS for delayed death inhibitors of the malarial parasite plastid, 96 hour incubation | AID 504834, 2011 | P. falciparum luciferase reporter growth, 96 h | Potency, µM (doses to about 28.7 µM), usual class: inhibitors | hit rate 6.9% among 320,000
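Two-generation exposure (96 h) targets delayed-death phenotype. Reporter parasites carrying integrated firefly luciferase, in red cells at 2% hematocrit and 0.05% parasitemia final, kept at 37 C, 5% CO2; luminescence loss indicates inhibition.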
Pf growth 48h – Primary qHTS for delayed death inhibitors of the malarial parasite plastid, 48 hour incubation; hit rate 5.9% among 310,000; P. falciparum luciferase growth in erythrocytes, 48 h; Potency, µM (doses to about 28.7 µM), hits mostly inhibitors
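Luciferase-expressing parasites in RBCs, 2% Hct / 0.1% parasitemia final; RPMI 1640 + 0.5% Albumax; 37 C, 5% CO2, one generation; luminescence read-out, lower signal = inhibition.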
HCV inhibitor – qHTS Assay for Inhibitors of Hepatitis C Virus (HCV). Huh7.5.1 HCVcc-Cre infection, luciferase reporter, 44 h. hit rate 3.4% among 340,000. Potency, µM (titrated, usually from 41.8 µM), actives largely listed as inhibitors. AID 651820, 2012
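Luciferase read-out (15 sec integration) after a 15 min room-temperature substrate step quantifies HCVcc-Cre infection. Cells, 1,000 per well, had compound added 4 h post-plating, then virus at ~0.5 moi, and were cultured 44 h.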
SARS PLP yeast – qHTS of Yeast-based Assay for SARS-CoV PLP. hit rate 0.19% among 330,000. Potency, µM (titrated, usually from 32.9 µM), actives largely listed as activators. AID 485353, 2010. S. cerevisiae expressing SARS-CoV PLpro, growth rescue; calls by dose curve; further: nearly all actives have a fitted effect of over 55% in size
NS1 inh – qHTS Assay for Inhibitors of Influenza NS1 Protein Function. Potency, µM (highest dose often 46.1 µM). hit rate 0.4% among 270,000. AID 2326, 2010; calls by dose curve; further: actives are rising curves; nearly all actives have a fitted effect of over 50% in size
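Compounds were scored for reversing the slow growth caused by influenza A NS1 in S. cerevisiae, measured by optical density at 600 nm. Assay medium contained 2% galactose at pH 6.0; NS1-free yeast of the same strain were the positive control.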
AMA1-RON2 inh – qHTS for Inhibitors of AMA1-RON; Towards Development of Antimalarial Drug Lead: Primary Screen; AlphaScreen AMA1-biotinylated RON2 peptide binding; Potency, µM (highest dose often 58.2 µM), actives largely listed as inhibitors; hit rate 0.2% among 360,000; further: nearly all actives have a fitted effect of over 45% in size
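AMA1 (3D7) with his tag at 25 nM final met compounds first, then biotinylated RON2 peptide at 25 nM; detection used donor plus acceptor beads, 10 µg/mL apiece, read by AlphaScreen after 30 min at room temperature.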
Numbers stand for hits; i = inactive; ? = inconclusive; nt = not tested or not shown; [ ] = another dose, or the depositor's remark. Unless noted, the call rests on the fitted dose curve; in most records, active means well fitted curve in the direction sought with a large enough effect; inconclusive means small, poorly fitted or top-dose-only effect, or another doubt; inactive means no such curve, though single readings can be large; an effect the other way counts as inactive or inconclusive.

SMILES | Pf growth 96h | Pf growth 48h | HCV inhibitor | SARS PLP yeast | NS1 inh | AMA1-RON2 inh
CCC(C)Sc1cc(-c2nc3ccc(C)cn3c2NCc2ccccc2)ccc1OC (centres undefined) | nt | nt | 10µM | nt | nt | i
CC12CCC(=O)N1C(C(=O)Nc1ccc(S(=O)(=O)N3CCCCC3)cc1)CS2 (centres undefined) | i | ? | i | i | nt | i
CC(C)CCNC(=O)CCc1nnc(COc2ccccc2)o1 | ? | i | i | i | i | i
Cc1ccc(CNC(=O)CN(C(=O)C2(C)CC(=O)N=C3C=CC=CN32)c2cccc(C)c2C)cc1 (centres undefined) | i | i | i | i | i | i
COc1ccccc1NC(=O)C1=C(C)Nc2nc(CCCO)nn2C1c1cccnc1 (centres undefined) | 5.2µM | i | i | i | i | i
O=C(CCl)N(CCCNC(=O)C(F)(F)F)c1ccc([N+](=O)[O-])cc1 | ? | 9.28µM | ? | i | i | i
CCC1=Nc2cc(C(=O)NCCN3CCCC3)ccc2Sc2ccccc21 | 2.33µM | ? | ? | i | i | i
CCC1=Nc2cc(C(=O)NCCCOC)ccc2Sc2ccccc21 | i | nt | ? | i | i | i
COc1ccc(OCC(=O)Nc2c3c(nn2-c2ccccc2)CS(=O)(=O)C3)cc1 | i | i | i | i | i | i
CCN(CC)c1ccc(Nc2nc(N3CCOCC3)c3ccccc3n2)cc1 | nt | i | 4.5µM | i | i | 24µM
COc1ccc(C(=O)/C=C/C(=O)N(Cc2ccc3c(c2)OCO3)C(C(=O)NC2CCCCC2)c2ccncc2)c(O)c1 (centres undefined) | i | 5.22µM | ? | i | i | i
O=C(c1ccco1)N1CCN(c2c(-c3ccccc3)c3cc(Cl)ccc3[nH]c2=O)CC1 | i | ? | ? | i | nt | i
OC(c1ccc(F)cc1)c1nc(-c2cccs2)cs1 (centres undefined) | nt | nt | nt | nt | nt | i
CC(=O)c1ccc(OCCCC(=O)N2CCN(S(=O)(=O)c3cc(C)ccc3C)CC2)cc1 | ? | ? | ? | i | nt | i
COc1ccc(NC(=O)N[C@@H](Cc2ccccc2)C(=O)NN)cc1 | ? | ? | ? | i | i | i
CCc1nc(SCC(=O)N2CCCC2)c2c(=O)n(C)c(=O)n(C)c2n1 | i | i | nt | i | i | i
CCC1=[N+](CC(=O)c2ccc(C)cc2)CCn2c(C)ccc21 | ? | 3.3µM | ? | i | i | i
CCCCC(=O)N(Cc1ccc(F)cc1)C1CCS(=O)(=O)C1 (centres undefined) | i | i | i | i | i | i
C=CCOc1nc2sc(C)c(C)c2c(=O)n1-c1ccccc1 | 8.3µM | i | i | i | i | i
S=c1[nH]nc(-c2ccco2)n1/N=C/C(Cl)=C/c1ccccc1 | i | 5.22µM | i | i | i | i
COc1ccc2cc(C(=O)CS(=O)(=O)c3ccccc3)c(=O)oc2c1 | 12µM | i | i | i | i | i
O=C(Nc1ccon1)c1ccc(S(=O)(=O)N2CCOCC2)cc1 | i | i | i | i | i | i
CCOc1ccc(C2C(C(=O)Nc3ccccc3)=C(C)N=c3s/c(=C/c4cccc(OCC(=O)O)c4)c(=O)n32)cc1 (centres undefined) | ? | 0.465µM | i | i | ? | i
COc1ccc(C(=O)N/C(=C\c2ccccc2)C(=O)N2CCOCC2)cc1 | i | i | nt | i | i | i
COc1ccc(NC(=O)N(C2CCCCC2)C2CCN(C(C)C)CC2)c(OC)c1 | ? | i | 3.55µM | i | i | i
SMILES | Pf growth 96h | Pf growth 48h | HCV inhibitor | SARS PLP yeast | NS1 inh | AMA1-RON2 inh
Cc1cc(C(=O)COc2ccc(F)cc2Br)c(C)n1C | i | i | i | i | nt | i
O=C(Nc1ccc(O)cc1)c1ccc2c(c1)C(=O)N(N1C(=O)c3ccccc3C1=O)C2=O | ? | i | i | i | i | i
CCOC(=O)c1nnn(-c2nonc2N)c1-c1ccc(OCC)cc1 | ? | 13.1µM | i | i | i | i
COc1ccc(CCn2c(=N)c(C(=O)NC3CCCCC3)cc3c(=O)n4ccccc4nc32)cc1 | ? | 0.928µM | ? | i | i | i
O=c1c(NCCc2ccccc2)c(-c2ccccc2)c1=O | i | 2.08µM | i | i | i | i
COC(=O)c1cc(C(=O)c2ccc(Cl)cc2Cl)cn1C | 5.22µM | 4.65µM | i | i | i | i
Cn1c(NC(=O)C[n+]2cc(-c3ccc(Cl)c(Cl)c3)n3c2CCC3)cc(=O)n(C)c1=O | 0.83µM | 1.3µM | i | i | i | i[2.32 µM]
Cc1ccnc(NS(=O)(=O)c2ccc(NC(=O)c3snnc3C)cc2)n1 | i | i | i | i | i | i
COc1cccc([C@@H]2Oc3ccc(OC)cc3C(=O)[C@H]2O)c1 | 3.7µM | i | ? | i | i | i
Cc1ccc(N2C(=O)C3CC(c4ccccc4)=C4C5C=CC(C6C(=O)N(c7ccc(C)cc7)C(=O)C56)C4C3C2=O)cc1 (centres undefined) | ? | 13.1µM | i | i | i | i
S=C(NCc1ccco1)N1CCN(c2ccccn2)CC1 | i | i | i | i | i | i
O=C(Nc1ccc2nc(N3CCOCC3)sc2c1)c1cc2ccccc2o1 | nt | nt | nt | nt | nt | i
CCCCNC(=O)C1(C)CCN1C(=O)c1ccc(C)c(F)c1 (centres undefined) | nt | nt | nt | nt | nt | i
NC(=O)C1CCN(CC(O)CSc2ccccc2)CC1 (centres undefined) | i | i | i | i | i | i
COc1c(N2CCN(C(=S)Nc3ccc(F)cc3)C(C)C2)c(F)cc2c(=O)c(C(=O)O)cn(C3CC3)c12 (centres undefined) | ? | ? | i | i | i | i
Cc1cc(C(=O)NNC(=O)c2ccc(Cl)cc2)c2ccccc2n1 | i | i | i | i | nt | i
c1ccc2c(c1)Cn1nnnc1-2 | 4.1µM | i | i | i | i | i
CCSc1nc2c(c(-c3ccc(C)o3)c1C#N)CCCC2 | i | i | ? | i | i | i
O=C(c1cn(-c2ccccc2)nc1-c1cccnc1)N1CCCC(C(F)(F)F)C1 (centres undefined) | ? | ? | ? | i | nt | i
O=C(CN(C(=O)Cn1nnc(-c2cccs2)n1)c1ccc2c(c1)OCCO2)NC1CCCCC1 | i | i | i | i | i | i
CCCc1nc2oc3c(=O)[nH]cnc3c2c2c1CCCC2 | ? | i | i | i | i | i
Cc1ccc(Cl)cc1N1CCN(C(=O)c2noc(C(C)C)c2[N+](=O)[O-])CC1 | ? | ? | 3.55µM | i | i | i
Cc1cccc2cc(CN(Cc3cccs3)Cc3nnnn3Cc3ccccc3)c(=O)[nH]c12 | i[5.75 µM] | ? | 10µM | i | ? | i
COc1ccc2oc(=N)c(C(=O)Nc3ccc(C)cc3)cc2c1 | ? | i | i | i | i | i
